Test results reported in PubChem BioAssay (NCI).
About 83,000 compounds went through this panel and 20% of them were active in at least one assay; those are over-represented in the sample as a whole.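 Compound tested at a single concentration for 48 hours in 96-well plates; a percent growth value below 10 was scored as active.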 A number with no mark means an inactive call. Calls of active or inactive are those of the source.

system: OVCAR-8 ovarian; assay: NCI-60 one-dose screen, 48 h (100 = growth as untreated, 0 = no growth, -100 = all killed); conditions: 10 µM unless noted
Protocol: Growth inhibition of the OVCAR-8 human tumor cell line is measured as a screen for anti-cancer activity. Cells are grown in 96 well plates and exposed to the test compound for 48 hours. Compounds are tested at a single concentration, which is 10^-5 M for most compounds. The reported endpoint is percent growth (GI% or GIPRCNT), where numbers from 0 - 100% represent growth inhibition, and numbers from -100% - 0 represent cell death. For example, a value of 40 represents 60% growth inhibition. A value of 0 means no net growth occurred over the course of the experiment. A value of -40 indicates 40% of cells at the beginning of the experiment died by the end of the experiment. A value of -100 means all cells are dead at the end of the experiment.
NCI-60 Human Tumor Cell Lines Screen was performed using the standard one-dose NCI protocol, which is described in more detail at https://dtp.cancer.gov/discovery_development/nci-60/default.htm.
Compounds with GIPRCNT values below 10 were considered active. Activity score was based on GIPRCNT using the following formula: […]
Score is 0 for GIPRCNT values of 100 or above, 50 for GIPRCNT values of 0, and 100 for GIPRCNT values of -100.

Row | Structure (SMILES) | growth
1 | COc1ccc(/C=C(\C#N)n2nc3cccc(F)c3n2)cc1 | 100%
2 | COc1ccccc1NS(=O)(=O)c1cccc(C(=O)Nc2ccc(Br)cc2)c1 | 57.6%
3 | COC(=O)N[C@H]1CCc2c(Cl)c(OC)c(OC)c(OC)c2-c2ccc(SC)c(=O)cc21 | 15.4%
4 | O=C(/C=C/c1c(-c2ccc(Cl)cc2)nn(-c2ccccc2)c1C(F)(F)F)c1ccc(Cl)cc1 | 77.8%
5 | COc1cc(-c2n/c(=C\c3c(O)[nH]c4ccc(Cl)cc34)cc3c2=Nc2ccccc2-3)ccc1F | -50.7% (active)
6 | O=C(CSc1nc2sc3c(c2c(=O)n1-c1ccc(Cl)cc1)CCCC3)Nc1nc(-c2cccc(Br)c2)cs1 | 68.1%
7 | CCCCCC(=O)Oc1ccc(/C(=C(\C)c2ccccc2)c2ccc(OCCN3CCCCC3)cc2)cc1 | 89.2%
8 | CCOC(=O)CCN(CC(C)C)C(=S)Nc1ccccc1 | 102%
9 | NC1=NN=C(N)C1=Cc1cc2ccccc2n2nnnc12 | 98.1%
10 | COc1cc(/C=N/NC(=O)c2cnn3c2NC(c2ccccc2)C3)ccc1Oc1ccccc1 (stereo not given) | 30.7%
11 | O=C(Nc1ccc(-c2ccc3c(c2)NC(=O)/C3=C\c2ccc[nH]2)cc1)NC1CC1 | 109%
12 | C=C(C)[C@@H]1CC[C@]2(C(=O)N[C@H](CO)Cc3ccccc3)CC[C@]3(C)[C@H](CC[C@@H]4[C@@]5(C)CCCNC(C)(C)[C@@H]5CC[C@]43C)[C@@H]12 | -76.3% (active)
13 | CCOC(=O)c1cc(C(=O)c2ccc(OC)c(OC)c2)n2ccc(/C=C/c3cc[n+](CC(=O)c4ccc(OC)c(OC)c4)cc3)cc12 | 95.5%
14 | CC(C)(C)[Si](C)(C)OC1[C@@H](O[Si](C)(C)C(C)(C)C)[C@@H](CNC(=O)NC(=O)CCl)O[C@H]1n1cnc2c(NC(=O)Nc3ccccc3)ncnc21 (stereo not given in full) | 1.14% (active)
15 | N#Cc1c(-c2ccccc2)nc2c(c(-c3ccccc3)nn2-c2ccccc2)c1-c1ccc(O)cc1 | 56%
16 | C#Cc1cccc(NC(=O)c2cccc(NC(=O)CCl)c2)c1 | -28.3% [8.25 µM] (active)
17 | O=C1c2c(c3c4cccc(F)c4[nH]c3c3ccc4ccccc4c23)C(=O)N1O | 42.2%
18 | CC(C)(C)c1cc(C=O)cc(C(C)(C)C)c1O | 94.1%
19 | CCCCCCNC(=O)Oc1ccc(/C(=C(\C)c2ccccc2)c2ccc(OCCCN(C)C)cc2)cc1 | 86.9%
20 | COc1ccc2c(c1)C(=O)CC(c1ccccc1OC)O2 (stereo not given) | 100%

Row | Structure (SMILES) | growth
21 | CN(C)CCC(=O)c1ccc([N+](=O)[O-])cc1 | 110%
22 | CCOc1ccc(/C=N/Nc2cc(C)nc3ccc(Br)cc23)cc1 | 90.6%
23 | CC(=O)Nc1ccc(-c2ccc3c(c2)NC(=O)/C3=C\c2ccc[nH]2)cc1 | 99.8%
24 | CCN(Cc1ccccc1)c1ccc(C=O)cc1 | 97.8%
25 | CC(=O)c1ccc(NS(=O)(=O)c2cccc(C(=O)Nc3ccc(Br)cc3)c2)cc1 | 67.3% [25 µM]
26 | CCOc1cccc(-c2nc(N)nc(Nc3ccccc3SSc3ccccc3Nc3nc(N)nc(-c4cccc(OCC)c4)n3)n2)c1 | 59.9%
27 | COc1ccc(C/C(=C(\C)c2ccc(OCCN3CCCC3)cc2)c2ccc(OCCN3CCCC3)cc2)cc1 | 64.9%
28 | CC1(C)CC(O)CCCCCCOc2c(CN)cccc2NC(=O)c2nc(cnc2N)-c2ccc(cc2)S1(=O)=O (stereo not given) | 23.5%
29 | Cc1ccc(-c2csc(NC(=O)CSc3nc(-c4ccccc4)cc(=O)[nH]3)n2)cc1 | 94.2%
30 | Cc1nc(N)nc(N[C@@H](C)c2nc3cccc(NCc4ccc(C(=O)NO)cc4)c3c(=O)n2-c2ccccc2)n1 | 70.3%
31 | O=C(O)c1ccc(-c2nn(-c3ccc(C(F)(F)F)cc3)cc2CNc2ccc(Oc3ccccc3)cc2)cc1 | 69%
32 | COc1ccc(C(=O)c2cc(C)c(OC)c(C)c2)c(OC)c1N(C(=O)CCl)C(=O)CCl | 10.3%
33 | CCCCOc1ccc(/C=N/Nc2cc(C)nc3ccc(Br)cc23)cc1 | -50.1% (active)
34 | CCN(CC)CCn1c(=O)c2cc(OC)c(OC)cc2c2ccc3cc4c(cc3c21)OCO4 | 53.2%
35 | CN(C)c1ccc(C2C(C#N)=C(/N=C/c3ccccc3)Oc3c2ccc2ccccc32)cc1 (stereo not given) | 89.6%
36 | CC(C)(C)CC(C)(C)n1nnnc1C(NC12CC3CC(CC(C3)C1)C2)c1ccccc1 (stereo not given) | 96%
37 | CN(C)c1ccc(Nc2c3ccccc3nc3cc(NC(=O)CCN4CCCC4)ccc23)cc1 | 4.51% (active)
38 | CCOC(=O)[C@@H]1CCCN(S(=O)(=O)c2ccc(S(=O)(=O)N(CC)CC)c(F)c2)C1 | 77.8%
39 | COC(=O)/C=C1\S/C(=N\NC(=O)c2cc3ccc2/C=C\c2ccc(cc2)/C=C\3)N(Cc2ccccc2)C1=O | 71.6%
40 | CC(Oc1ccc(C(=O)O)cc1C(F)(F)F)c1ccc(Oc2ccccc2)cn1 (stereo not given) | 96.6%
